# According to PubChem BioAssay (NCI):
# The panel holds about 79,000 compounds, 15% with a hit somewhere; the sample as a whole holds those more often. Unmarked numbers belong to inactive results. The source made the active and inactive calls. Cut-off read from the data, not from the text of the source: active = growth inhibition above about 70%; inactive = the rest.
# Legend:
# [1] = NCI Yeast Anticancer Drug Screen. Data for the rad52 strain (AID 147);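 note: 0% = growth of vehicle-treated control cultures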; conditions: S. cerevisiae rad52 mutant growth inhibition, hits give high values
# How it was run: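 Read-out: growth inhibition versus vehicle-treated controls. Cells were a DNA repair-deficient yeast strain treated with compounds.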
# [2] = NCI Yeast Anticancer Drug Screen. Data for the wt1 strain (AID 149);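 note: 0% = growth of vehicle-treated wt1 cultures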; conditions: S. cerevisiae wt1 strain (SPY 50644) growth inhibition, hits give high values
# How it was run: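 wt1 yeast, compound-treated; % growth inhibition vs vehicle control.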
# [3] = NCI Yeast Anticancer Drug Screen. Data for the rad50EPP+ strain (AID 151);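 note: 0% = growth of vehicle-treated control cultures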; conditions: S. cerevisiae rad50 mutant strain, hits give high values
# How it was run: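 Growth inhibition read against vehicle controls in rad50EPP+ yeast, a strain altered in DNA damage repair, after compound exposure.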
# [4] = NCI Yeast Anticancer Drug Screen. Data for the mgt1 strain (AID 153); conditions: S. cerevisiae mgt1 mutant growth inhibition, hits give high values
# How it was run: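 mgt1 yeast grown with test compound; read-out is growth inhibition versus vehicle-treated cultures.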
# [5] = NCI Yeast Anticancer Drug Screen. Data for the rad50 strain (AID 155);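 note: 0% = growth of vehicle-only cultures of the same strain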; conditions: S. cerevisiae rad50 strain growth inhibition, hits give high values
# How it was run: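 Genetically altered yeast (DNA repair pathway); compound treatment; growth inhibition vs vehicle ctrl.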
# [6] = NCI Yeast Anticancer Drug Screen. Data for the mec2-1 strain (AID 157); conditions: S. cerevisiae mec2-1 strain, hits give high values
# How it was run: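 Yeast mec2-1 mutant treated with compound. Readout: growth inhibition vs vehicle controls.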
# [7] = NCI Yeast Anticancer Drug Screen. Data for the rad14 strain (AID 159);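 note: 0% = growth of vehicle-treated control cultures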; conditions: S. cerevisiae rad14 strain growth inhibition, hits give high values
# How it was run: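 Test compounds were applied to a repair-deficient yeast strain. Its growth was then compared with that of cultures given vehicle alone, and inhibition was expressed relative to those controls.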
# [8] = NCI Yeast Anticancer Drug Screen. Data for the sgs1 mgt1 strain (AID 161);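 note: 0% = growth of cultures given vehicle only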; conditions: S. cerevisiae sgs1 mgt1 strain, hits give high values
# How it was run: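 Genetically altered yeast, compound exposure, growth inhibition relative to vehicle.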
# [9] = NCI Yeast Anticancer Drug Screen. Data for the CLN2oe strain (AID 163);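 note: 0% = growth of vehicle-only control cultures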; conditions: S. cerevisiae CLN2oe strain, hits give high values
# How it was run: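 Read-out: yeast growth inhibition, expressed relative to vehicle-only controls. The strain bears an engineered cell-cycle alteration.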
# [10] = NCI Yeast Anticancer Drug Screen. Data for the cln2 rad14 strain (AID 165);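 note: 0% = growth equal to vehicle treated cultures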; conditions: S. cerevisiae cln2 rad14 strain, hits give high values
# How it was run: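 cln2 rad14 yeast strain; compound exposure; growth inhibition read vs vehicle controls.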
# [11] = NCI Yeast Anticancer Drug Screen. Data for the bub3 strain (AID 167); conditions: S. cerevisiae bub3 mutant strain, hits give high values
# How it was run: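 Yeast carrying a defined mutation is treated with each compound, and growth is compared with that of vehicle-exposed cells to give inhibition.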
# [12] = NCI Yeast Anticancer Drug Screen. Data for the wt2 strain (AID 169);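 note: 0% = growth of vehicle-treated yeast cultures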; conditions: S. cerevisiae wt2 strain growth inhibition, hits give high values
# How it was run: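 Read-out: growth inhibition versus vehicle-treated control cultures after compound exposure of the yeast strain.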
# [13] = NCI Yeast Anticancer Drug Screen. Data for the mlh1 strain (AID 171);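 note: 0% = growth of vehicle-treated control cultures of the same strain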; conditions: S. cerevisiae mlh1 strain growth inhibition, hits give high values
# How it was run: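 Read-out: growth inhibition versus vehicle controls. Strain: engineered yeast with a defined DNA repair or cell cycle defect, compound-treated.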
# [14] = NCI Yeast Anticancer Drug Screen. Data for the sgs1 strain (AID 173);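 note: 0% = growth of vehicle-only control cultures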; conditions: S. cerevisiae sgs1 mutant, hits give high values
# How it was run: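 Read-out: yeast growth inhibition relative to vehicle controls, following compound exposure of a strain with a defined DNA repair/cell cycle alteration.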
# [15] = NCI Yeast Anticancer Drug Screen. Data for the mlh1 rad18 strain (AID 175); conditions: S. cerevisiae mlh1 rad18 strain growth inhibition, hits give high values
# How it was run: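 Yeast w/ defined DNA-repair lesions; compound exposure; growth vs vehicle controls → % inhibition.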
# [16] = NCI Yeast Anticancer Drug Screen. Data for the rad18 strain (AID 177); conditions: S. cerevisiae rad18 mutant growth inhibition, hits give high values
# How it was run: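 Readout: growth inhibition vs vehicle controls. Cells: genetically altered yeast strain, DNA repair defect.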
# [17] = at 5.0 µM (retest, dose inferred, filed as 0.5)
# [18] = at 50.0 µM (retest, dose inferred, filed as 5.0)
smiles,measurement,setting,value
CN(C)/C(=N/C(=S)Nc1ccccc1)SCc1ccccc1,growth inhibition,[1]; at 1.2 µM,-3%
same,growth inhibition,[1]; at 3.7 µM,-4%
same,growth inhibition,[1]; at 11.0 µM,-2%
same,growth inhibition,[1]; at 33.0 µM,6%
same,growth inhibition,[1]; at 100.0 µM,12%
same,growth inhibition,[2]; at 1.2 µM,-2%
same,growth inhibition,[2]; at 3.7 µM,-3%
same,growth inhibition,[2]; at 11.0 µM,0%
same,growth inhibition,[2]; at 33.0 µM,6%
same,growth inhibition,[2]; at 100.0 µM,6%
same,growth inhibition,[3]; at 1.2 µM,0%
same,growth inhibition,[3]; at 3.7 µM,1%
same,growth inhibition,[3]; at 11.0 µM,-5%
same,growth inhibition,[3]; at 33.0 µM,1%
same,growth inhibition,[3]; at 100.0 µM,13%
same,growth inhibition,[4]; at 1.2 µM,1%
same,growth inhibition,[4]; at 3.7 µM,2%
same,growth inhibition,[4]; at 11.0 µM,4%
same,growth inhibition,[4]; at 33.0 µM,11%
same,growth inhibition,[4]; at 100.0 µM,16%
same,growth inhibition,[5]; at 1.2 µM,-5%
same,growth inhibition,[5]; at 3.7 µM,-5%
same,growth inhibition,[5]; [17],-7%
same,growth inhibition,[5]; at 11.0 µM,-7%
same,growth inhibition,[5]; at 33.0 µM,8%
same,growth inhibition,[5]; [18],70% (active)
same,growth inhibition,[5]; at 50.0 µM,99.2% (active)
same,growth inhibition,[5]; at 100.0 µM,10%
same,growth inhibition,[6]; at 1.2 µM,-5%
same,growth inhibition,[6]; at 3.7 µM,-5%
same,growth inhibition,[6]; [17],-1%
same,growth inhibition,[6]; at 11.0 µM,-4%
same,growth inhibition,[6]; at 33.0 µM,10%
same,growth inhibition,[6]; [18],76% (active)
same,growth inhibition,[6]; at 50.0 µM,99.7% (active)
same,growth inhibition,[6]; at 100.0 µM,16%
same,growth inhibition,[7]; at 1.2 µM,-4%
same,growth inhibition,[7]; at 3.7 µM,-5%
same,growth inhibition,[7]; at 11.0 µM,-2%
same,growth inhibition,[7]; at 33.0 µM,13%
same,growth inhibition,[7]; at 100.0 µM,18%
same,growth inhibition,[8]; [17],11%
same,growth inhibition,[8]; [18],91% (active)
same,growth inhibition,[8]; at 50.0 µM,99% (active)
same,growth inhibition,[9]; at 1.2 µM,-8%
same,growth inhibition,[9]; at 3.7 µM,-11%
same,growth inhibition,[9]; at 11.0 µM,-13%
same,growth inhibition,[9]; at 33.0 µM,-6%
same,growth inhibition,[9]; at 100.0 µM,-1%
same,growth inhibition,[10]; [17],-15%
same,growth inhibition,[10]; [18],44%
same,growth inhibition,[10]; at 50.0 µM,98.8% (active)
same,growth inhibition,[11]; at 1.2 µM,-4%
same,growth inhibition,[11]; at 3.7 µM,-2%
same,growth inhibition,[11]; [17],6%
same,growth inhibition,[11]; at 11.0 µM,3%
same,growth inhibition,[11]; at 33.0 µM,8%
same,growth inhibition,[11]; [18],86% (active)
same,growth inhibition,[11]; at 50.0 µM,99.5% (active)
same,growth inhibition,[11]; at 100.0 µM,14%
same,growth inhibition,[12]; at 1.2 µM,-2%
same,growth inhibition,[12]; at 3.7 µM,-2%
same,growth inhibition,[12]; at 11.0 µM,0%
same,growth inhibition,[12]; at 33.0 µM,11%
same,growth inhibition,[12]; at 100.0 µM,14%
same,growth inhibition,[13]; at 1.2 µM,-2%
same,growth inhibition,[13]; at 3.7 µM,0%
same,growth inhibition,[13]; at 11.0 µM,3%
same,growth inhibition,[13]; at 33.0 µM,11%
same,growth inhibition,[13]; at 100.0 µM,20%
same,growth inhibition,[14]; at 1.2 µM,-3%
same,growth inhibition,[14]; at 3.7 µM,0%
same,growth inhibition,[14]; at 11.0 µM,7%
same,growth inhibition,[14]; at 33.0 µM,25%
same,growth inhibition,[14]; at 100.0 µM,30%
same,growth inhibition,[15]; [17],-1%
same,growth inhibition,[15]; [18],76% (active)
same,growth inhibition,[15]; at 50.0 µM,97.7% (active)
same,growth inhibition,[16]; at 1.2 µM,-4%
same,growth inhibition,[16]; at 3.7 µM,-1%
same,growth inhibition,[16]; at 11.0 µM,1%
same,growth inhibition,[16]; at 33.0 µM,16%
same,growth inhibition,[16]; at 100.0 µM,24%
CCCCCCCCCCCCCCCCCCN(C)C(COC)COP(=O)([O-])OCC[N+](C)(C)C (stereo unspecified),growth inhibition,[1]; at 1.2 µM,-58%
same,growth inhibition,[1]; at 3.7 µM,-67%
same,growth inhibition,[1]; at 11.0 µM,95% (active)
same,growth inhibition,[1]; at 33.0 µM,97% (active)
same,growth inhibition,[1]; at 100.0 µM,97% (active)
same,growth inhibition,[2]; at 1.2 µM,-34%
same,growth inhibition,[2]; at 3.7 µM,-56%
same,growth inhibition,[2]; at 11.0 µM,98% (active)
same,growth inhibition,[2]; at 33.0 µM,99% (active)
same,growth inhibition,[2]; at 100.0 µM,98% (active)
same,growth inhibition,[3]; at 1.2 µM,-33%
same,growth inhibition,[3]; at 3.7 µM,63%
same,growth inhibition,[3]; at 11.0 µM,97% (active)
same,growth inhibition,[3]; at 33.0 µM,98% (active)
same,growth inhibition,[3]; at 100.0 µM,98% (active)
same,growth inhibition,[4]; at 1.2 µM,14%
same,growth inhibition,[4]; at 3.7 µM,8%
same,growth inhibition,[4]; at 11.0 µM,98% (active)
same,growth inhibition,[4]; at 33.0 µM,99% (active)
same,growth inhibition,[4]; at 100.0 µM,98% (active)
same,growth inhibition,[5]; at 1.2 µM,-24%
same,growth inhibition,[5]; at 3.7 µM,-11%
same,growth inhibition,[5]; [17],1%
same,growth inhibition,[5]; at 11.0 µM,97% (active)
same,growth inhibition,[5]; at 33.0 µM,98% (active)
same,growth inhibition,[5]; [18],98% (active)
same,growth inhibition,[5]; at 50.0 µM,73.6% (active)
same,growth inhibition,[5]; at 100.0 µM,98% (active)
same,growth inhibition,[6]; at 1.2 µM,-48%
same,growth inhibition,[6]; at 3.7 µM,-46%
same,growth inhibition,[6]; [17],12%
same,growth inhibition,[6]; at 11.0 µM,97% (active)
same,growth inhibition,[6]; at 33.0 µM,98% (active)
same,growth inhibition,[6]; [18],99% (active)
same,growth inhibition,[6]; at 50.0 µM,23.9%
same,growth inhibition,[6]; at 100.0 µM,98% (active)
same,growth inhibition,[7]; at 1.2 µM,-69%
same,growth inhibition,[7]; at 3.7 µM,-78%
same,growth inhibition,[7]; at 11.0 µM,96% (active)
same,growth inhibition,[7]; at 33.0 µM,98% (active)
same,growth inhibition,[7]; at 100.0 µM,97% (active)
same,growth inhibition,[8]; [17],3%
same,growth inhibition,[8]; [18],2%
same,growth inhibition,[8]; at 50.0 µM,85.8% (active)
same,growth inhibition,[9]; at 1.2 µM,-39%
same,growth inhibition,[9]; at 3.7 µM,-44%
same,growth inhibition,[9]; at 11.0 µM,97% (active)
same,growth inhibition,[9]; at 33.0 µM,98% (active)
same,growth inhibition,[9]; at 100.0 µM,98% (active)
same,growth inhibition,[10]; [17],13%
same,growth inhibition,[10]; [18],-70%
same,growth inhibition,[10]; at 50.0 µM,8.85%
same,growth inhibition,[11]; at 1.2 µM,-23%
same,growth inhibition,[11]; at 3.7 µM,-40%
same,growth inhibition,[11]; [17],14%
same,growth inhibition,[11]; at 11.0 µM,98% (active)
same,growth inhibition,[11]; at 33.0 µM,98% (active)
same,growth inhibition,[11]; [18],10%
same,growth inhibition,[11]; at 50.0 µM,85.2% (active)
same,growth inhibition,[11]; at 100.0 µM,98% (active)
same,growth inhibition,[12]; at 1.2 µM,-41%
same,growth inhibition,[12]; at 3.7 µM,-55%
same,growth inhibition,[12]; at 11.0 µM,97% (active)
same,growth inhibition,[12]; at 33.0 µM,98% (active)
same,growth inhibition,[12]; at 100.0 µM,98% (active)
same,growth inhibition,[13]; at 1.2 µM,-34%
same,growth inhibition,[13]; at 3.7 µM,-54%
same,growth inhibition,[13]; at 11.0 µM,97% (active)
same,growth inhibition,[13]; at 33.0 µM,98% (active)
same,growth inhibition,[13]; at 100.0 µM,98% (active)
same,growth inhibition,[14]; at 1.2 µM,-64%
same,growth inhibition,[14]; at 3.7 µM,-64%
same,growth inhibition,[14]; at 11.0 µM,97% (active)
same,growth inhibition,[14]; at 33.0 µM,98% (active)
same,growth inhibition,[14]; at 100.0 µM,98% (active)
same,growth inhibition,[15]; [17],16%
same,growth inhibition,[15]; [18],98% (active)
same,growth inhibition,[15]; at 50.0 µM,50%
same,growth inhibition,[16]; at 1.2 µM,-64%
same,growth inhibition,[16]; at 3.7 µM,-24%
same,growth inhibition,[16]; at 11.0 µM,97% (active)
same,growth inhibition,[16]; at 33.0 µM,98% (active)
same,growth inhibition,[16]; at 100.0 µM,98% (active)
